SKN-1 block – C. elegans SKN-1 inhibition | C. elegans VP596 Pgst-4::GFP/RFP ratio, acrylamide-induced, 24 h | inhibition, % at 21.8 µM | 360,000 compounds, 0.49% hits;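 active means interference check ratio from 0.5 to 1.5 plus GFP to RFP signal ratio inhibition reaching or exceeding a fixed threshold, cut at about 30% in these data, passing the limit was not always enough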
CendR NRP1 mod – NRP-1/CendR interaction modulation; O14786; FAM-RPARPAR peptide binding to NRP-1, fluorescence polarization; inhibition, % at 25 µM; 360,000 compounds, 0.85% hits; AID 602438;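 active means inhibition or corrected inhibition above about 18%, plus a signal ratio from 0.5 to 1.5, limit read from the data, passing the limit was not always enough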
Target sequence (O14786 whole entry, looked up): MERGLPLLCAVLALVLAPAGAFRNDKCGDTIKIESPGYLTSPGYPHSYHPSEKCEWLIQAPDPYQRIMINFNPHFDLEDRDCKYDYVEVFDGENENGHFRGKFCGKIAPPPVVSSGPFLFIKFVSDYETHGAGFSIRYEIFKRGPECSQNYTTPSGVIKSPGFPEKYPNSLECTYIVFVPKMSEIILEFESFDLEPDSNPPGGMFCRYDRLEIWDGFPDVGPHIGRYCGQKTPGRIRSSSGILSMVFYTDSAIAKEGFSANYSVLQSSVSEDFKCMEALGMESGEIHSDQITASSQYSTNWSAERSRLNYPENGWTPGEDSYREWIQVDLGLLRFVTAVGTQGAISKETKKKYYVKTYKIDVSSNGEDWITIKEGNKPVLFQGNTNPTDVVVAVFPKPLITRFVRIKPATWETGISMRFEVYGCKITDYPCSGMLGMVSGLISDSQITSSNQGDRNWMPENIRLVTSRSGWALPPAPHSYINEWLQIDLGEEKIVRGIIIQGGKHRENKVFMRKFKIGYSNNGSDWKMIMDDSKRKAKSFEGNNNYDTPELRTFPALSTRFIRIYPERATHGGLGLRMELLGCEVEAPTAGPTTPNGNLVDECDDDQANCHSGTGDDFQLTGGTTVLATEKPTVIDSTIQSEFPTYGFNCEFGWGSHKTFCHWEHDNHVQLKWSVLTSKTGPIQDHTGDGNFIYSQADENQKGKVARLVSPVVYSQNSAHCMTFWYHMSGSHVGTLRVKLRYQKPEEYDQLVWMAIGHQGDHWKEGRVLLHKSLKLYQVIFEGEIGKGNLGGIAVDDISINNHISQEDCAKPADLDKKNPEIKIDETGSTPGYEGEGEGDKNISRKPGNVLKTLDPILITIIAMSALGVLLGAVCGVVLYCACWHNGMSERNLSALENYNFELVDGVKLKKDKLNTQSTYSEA
MPTP block – permeability transition pore inhibition. isolated mouse mitochondria, Ca2+ swelling absorbance, 30 min. inhibition, % at 10 µM. 360,000 compounds, 1.4% hits. AID 602449;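 active means inhibition of 50% or more, scaled per plate between neutral and stimulator controls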;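 further: 0% = DMSO wells given calcium and 100% = 1 mM EGTA wells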
CFTR F508del cor – CFTR F508del correction in bronchial cells. CFBE cells, YFP halide quenching; stimulated with forskolin plus potentiator P3; % fluorescence drop versus neutral controls. activity (quench increase), % at 7.58 µM. 350,000 compounds, 0.36% hits. AID 720511;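 active means mean added fluorescence quench of at least 8% versus neutral control, with both replicates also reaching 8%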;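 further: cells transiently co-express mutant CFTR-F508del with the halide-sensitive YFP; corrector assay measuring rescue of mutant channel to the surface after 24 h compound exposure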
ATG4B inh – ATG4B (human) cysteine protease inhibition. inhibition, % at 8.33 µM. AID 504462. 340,000 compounds, 0.51% hits. ATG4B cleavage of LC3-PLA2, NBD-HPC fluorescence, 1 h; in the data active means inhibition above about 40%
MPTP counter – membrane potential counter-screen of mitochondrial pore inhibitors | shares compounds with MPTP block | inhibition, % at 10 µM | 5,000 compounds, 78% hits | isolated mitochondria, Rhodamine 123 fluorescence; in the data active means inhibition above about 22%;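 further: 0% = DMSO vehicle and 100% = positive control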
MPTP swell DR – dose response confirmation of mitochondrial permeability transition pore inhibitors; IC50, µM; isolated mitochondria swelling, absorbance; 780 compounds, 58% hits; AID 651561; shares compounds with MPTP block; in the data active means IC50 below about 20 µM
MPTP counter DR – MPTP inhibitor counter-screen activity, dose response. isolated mitochondria counterscreen, fluorescence read-out. IC50, µM. 780 compounds, 49% hits. shares compounds with MPTP block; in the data active means IC50 below about 80 µM
* hit, by the source's call; i = inactive; . = no result shown. Sampled rows, rich in hits. Any-hit rate of the full collection: about 2.7%.

SMILES | SKN-1 block | CendR NRP1 mod | MPTP block | CFTR F508del cor | ATG4B inh | MPTP counter | others
CC(C)NC(=O)N(C)C[C@@H]1Oc2ccc(NC(=O)Nc3ccc(F)cc3)cc2CC(=O)N([C@H](C)CO)C[C@@H]1C | . | . | . | 2 | . | .
O=C(c1cccc(F)c1)N1CC(=O)N2[C@H](C1)[C@H](c1ccc(C3=CCCC3)cc1)[C@@H]2CO | . | . | . | 2 | . | .
C[C@@H]1CN([C@H](C)CO)C(=O)c2cccc(NC(=O)Nc3ccccc3)c2O[C@@H]1CN(C)C(=O)Nc1ccc(F)cc1 | . | . | . | -2 | . | .
Cc1ccccc1-c1ccc([C@H]2[C@H]3CN(C(=O)NC4CCCC4)CC(=O)N3[C@H]2CO)cc1 | . | . | . | 5 | . | .
COC(=O)c1ccc(NC(=S)NCCC2=CCCCC2)cc1 | 0 | -3 | 89* | . | 4 | 87*
CN1C(=O)c2cc(NS(=O)(=O)c3ccc(Cl)cc3)ccc2OC[C@H]2O[C@@H](CC(=O)N3CCc4ccccc4C3)CC[C@@H]21 | . | . | . | -1 | . | .
CCN1CCN(c2ncc(C(=O)Nc3cc(Cl)ccc3OC)c3ccccc23)CC1 | 12 | -12 | 78* | . | -6 | -11 | MPTP swell DR=i;MPTP counter DR=>80
CN1CCC(Oc2ccccc2Sc2ccccc2)CC1 | -3 | 2 | 92* | . | 4 | 0 | MPTP swell DR=10*;MPTP counter DR=34*
Cc1ccc(NC(=O)COc2ccccc2CNC(C)(C)CC(C)(C)C)cc1 | 10 | 1 | 50* | . | -3 | 34*
C[C@@H]1CN([C@@H](C)CO)C(=O)Cc2cc(NC(=O)C3CC3)ccc2O[C@H]1CN(C)S(=O)(=O)c1ccc(Cl)cc1 | . | . | . | -4 | . | .
Cc1ccc(SCCNC(=S)Nc2ccccc2)cc1 | 3 | -2 | 6 | . | 17 | .
CC(C)C[C@@H]1COc2cc(N3CCOCC3)ccc2S(=O)(=O)N1 | . | . | . | 0 | . | .
CCc1ccc(-c2cc(C(=O)N3N=C(C(F)F)CC3(O)C(F)F)c3ccccc3n2)cc1 (stereo not given) | 13 | -13 | 84* | 1 | 2 | 83*
Cc1cc2nc3ccc(=[N+](C)C)cc-3sc2cc1N | 80 | 11 | 63* | . | 12 | 37*
C[C@H](O)C#Cc1ccc([C@H]2[C@@H](CO)N3CCCCN(CC4CC4)C[C@H]23)cc1 | . | . | . | -1 | . | .
COc1cccc(S(=O)(=O)N[C@@H]2CC[C@H](CCn3cc(-c4ccc(F)cc4)nn3)O[C@H]2CO)c1 | . | . | . | 0 | . | .
Cc1ccc(CN2CC(C(=O)Nc3ccccc3N3CCCC3)CC2=O)cc1 (stereo not given) | -2 | -4 | 0 | -2 | 1 | .
O=C(/C=C/c1cccc([N+](=O)[O-])c1)NCCSCc1c(Cl)cccc1Cl | 8 | -11 | -9 | -1 | 34 | .
S=C(Nc1ccc(Br)cc1)Nc1ccc2c(c1)OCCO2 | -10 | -5 | 81* | 0 | -8 | 106*
CCCOC(=O)c1cccc(Nc2nc(-c3cccnc3)nc3ccccc23)c1 | 8 | -8 | 66* | 4 | -7 | 73*
C[C@@H]1CN([C@@H](C)CO)S(=O)(=O)c2ccc(C#CCN(C)C)cc2O[C@@H]1CN(C)C(=O)C1CC1 | . | . | . | -1 | . | .
CCCCNC(=S)Nc1ccc(Oc2ccccc2)cc1 | 22 | -2 | 76* | 5 | 19 | 91*
CCOC(=O)c1c(C)[nH]c(C(=O)N/N=C\c2ccccc2O)c1C | -9 | -4 | 69* | 21* | -10 | 66*
COc1ccc(CN(C)C[C@@H]2OCCCC[C@@H](C)Oc3ccc(NC(=O)c4ccncc4)cc3C(=O)N([C@@H](C)CO)C[C@@H]2C)cc1 | . | . | . | 0 | . | .
COc1ccc(NC(=O)COC(=O)Cn2cnc3ccccc32)cc1 | -6 | -4 | 0 | 0 | -4 | .
SMILES | SKN-1 block | CendR NRP1 mod | MPTP block | CFTR F508del cor | ATG4B inh | MPTP counter | others
CO[C@@H]1CN(C)C(=O)c2ccc(NC(=O)NC(C)C)cc2OC[C@H](C)N(Cc2ccccn2)C[C@H]1C | . | . | . | 1 | . | .
Cc1cc(C)c2sc(N(CCCN(C)C)C(=O)c3ccc(S(=O)(=O)N4CCc5ccccc5C4)cc3)nc2c1 | 22 | 14 | 72* | . | . | -12
CC(C)CC(=O)NC(NC(=S)Nc1sc2c(c1C#N)CCCC2)C(Cl)(Cl)Cl (stereo not given) | -6 | -1 | 90* | . | -7 | 97*
O=C(Nc1ccccc1)Nc1ccc(Br)cc1F | 17 | 8 | 53* | -2 | -5 | 84*
CCOC(=O)c1sc(NC(=O)c2cc(-c3ccccc3)nc3ccccc23)c(C#N)c1C | 6 | -22 | 107* | . | -4 | 78*
Cc1[nH]n(-c2cccc3ccccc23)c(=O)c1/C=N/c1sc2c(c1C#N)CCC2 | -11 | -26 | 0 | . | 1 | .
O=[N+]([O-])c1cccc2ccc(/C=C/c3ccc(C(F)(F)F)cc3)nc12 | 12 | -6 | 2 | . | -6 | .
O=C(CSc1nc2nc(-c3cccs3)cc(C(F)(F)F)c2c(=O)[nH]1)Nc1c(F)c(F)c(F)c(F)c1F | -8 | -8 | 55* | 2 | 24 | 70*
C[C@H]1CN([C@@H](C)CO)S(=O)(=O)c2ccc(C#CCN(C)C)cc2O[C@H]1CN(C)C | . | . | . | -1 | . | .
CSc1cccc(NC(=O)/C=C/c2ccc(Cl)cc2)c1 | 18 | -9 | 90* | . | 1 | 90*
Cc1ccc(NC(=O)Cc2ccccc2Cl)cc1S(=O)(=O)N(C)C | 0 | -9 | 6 | . | -15 | .
O=C(NCc1ccco1)c1ccccc1NS(=O)(=O)c1ccc(Br)s1 | -18 | -11 | 71* | . | 13 | 81*
COc1cccc(NC(=O)N(C)C[C@@H]2Oc3cc(C#CC4(O)CCCC4)ccc3S(=O)(=O)N([C@@H](C)CO)C[C@@H]2C)c1 | . | . | . | -2 | . | .
CCc1nnc(NS(=O)(=O)c2ccc(NC(=S)NC(=O)/C=C/c3ccc(C(C)C)cc3)cc2)s1 | 11 | -113 | 66* | . | 33 | 42*
COc1ccc2c3c(n(C)c2c1)[C@@H](CO)N(C(=O)CC1CC1)CC31CN(C(=O)C2CC2)C1 | . | . | . | 1 | . | .
Cc1cc(/C=C2\SC(=S)N(C)C2=O)c(C)n1-c1ccc(O)cc1 | 4 | -141 | 38 | 2 | 8 | .
CCOC(=O)C1(CCc2ccccc2)CCN(Cc2c(O)cccc2OC)CC1 | -8 | 0 | 62* | -2 | 14 | 88*
COc1cccc(-c2ccc3c(c2)[C@H]2[C@H](CCN2S(=O)(=O)C2=NC(C)C=N2)[C@@H](CO)N3C)c1 (stereo not given in full) | . | . | . | 0 | . | .
O=C(Nc1cccc(F)c1)N1CC(=O)N2[C@H](CO)[C@@H](c3ccc(-c4ccccc4F)cc3)[C@H]2C1 | . | . | . | 5 | . | .
CCOC(=O)c1sc(NC(=O)CSc2nc(C)cc(C)n2)c(C#N)c1C | 23 | -6 | 58* | . | -2 | 40*

Screens: PubChem BioAssay, several laboratories
